As a reminder, the AC50 is the concentration giving half of the maximal activity seen.

The structures appear in SMILES notation. Records with an inconclusive call do not appear. The source made the active and inactive calls. Rule for the calls: active = hit-call score of the fitted dose curve at least 0.9, where 1 is the maximum; inconclusive = response in the unintended direction; inactive = score below 0.9.

Experiment [1] addresses rat Peripheral-type Benzodiazepine Receptor (PBR), Tspo (gene 24230) (UniProt P16257). Kind of experiment: NVS_MP_rPBR: NovaScreen (NVS) Membrane Protein Assay for rat Peripheral-type Benzodiazepine Receptor (PBR) (AID 2283335). In short, it runs like this: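 Rat kidney membranes; radioligand binding with displacement, filter-based scintillation counting, 1 h incubation. Primary screen in duplicate at 25 uM, actives followed in concentration series; loss of binding vs DMSO.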

Experiment [2] is described as follows: NVS_IC_rCaBTZCHL: NovaScreen (NVS) Ion Channel Assay for Calcium Channel, Type L, Benzothiazepine Site (CaBTZCHL) (AID 2283337). An outline of the steps:
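Scintillation counting of filter-bound radioligand gave the read-out, with reduced binding versus DMSO scored as activity. Membranes came from rat cortex and were read 1.5 h after compound addition. Chemicals were screened first in duplicate at 25 uM.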

The test system of experiment [3] is guinea pig Histamine Receptor (H2), gene 100729734. Kind of experiment: NVS_GPCR_gH2: NovaScreen (NVS) G Protein-Coupled Receptor Assay for guinea pig Histamine Receptor (H2) (AID 2283342). In short, it runs like this: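 Radioligand displacement on guinea pig striatal membranes, 1 h after dosing, filter-based scintillation counting; loss of signal versus DMSO. Single-point screen at 25 uM in duplicate, then concentration-response up to 50 uM.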

Experiment [4] concerns the target Estrogen receptor (Homo sapiens) (UniProt P03372). Kind of experiment: OT_ER_ERaERa_1440: Odyssey Thera (OT) 24-hour HEK293T Protein-Complementation Assay for Estrogen Receptor-alpha/-alpha Homodimer (AID 2283349).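 Note: hits raise fluorescence above DMSO for agonists and antagonists alike.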 In short, it runs like this: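 HEK293T cells stably expressing the human ER alpha ligand-binding domain (aa 310-547) as a homodimer PCA were dosed for 24 hours. Fluorescence intensity was read by laser scanning cytometry, and gain of signal was fitted relative to DMSO vehicle.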

Experiment [5] has the same target. Kind of experiment: OT_ER_ERaERa_0480: Odyssey Thera (OT) 8-hour HEK293T Protein-Complementation Assay for Estrogen Receptor-alpha/-alpha Homodimer (AID 2283351).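 Note: rise in fluorescence from reassembled reporter fragments on ERα LBD homodimer in nucleus or whole cell.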 In short, it runs like this:
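HEK293T, stable ERα LBD (aa 310-547) PCA homodimer; 8 h compound exposure; fluorescence intensity, laser scanning cytometer; positive fitting direction, DMSO baseline.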

The target of experiment [6] is T1, Estrogen receptor (Homo sapiens) + Estrogen receptor beta (Homo sapiens) (UniProt P03372+Q92731). The experiment in a line: OT_ER_ERaERb_0480: Odyssey Thera (OT) 8-hour HEK293T Protein-Complementation Assay for Estrogen Receptor-alpha/-beta Heterodimer (AID 2283352). An outline of the steps:
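Compound added to HEK293T cells carrying split-reporter-tagged ER-alpha and ER-beta LBDs, incubated 8 hours, then imaged by laser scanning cytometer. Signal rise in nucleus, or nucleus and cytoplasm, over vehicle was fitted in the positive direction.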

The target of experiment [7] is Estrogen receptor beta (Homo sapiens) (UniProt Q92731). The experiment in a line: OT_ER_ERbERb_0480: Odyssey Thera (OT) 8-hour HEK293T Protein-Complementation Assay for Estrogen Receptor-beta/-beta Homodimer (AID 2283357).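 Note: active means signal gain over DMSO baseline.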 An outline of the steps: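 Fluorescence intensity, nuclear for agonists and nuclear plus cytoplasmic for antagonists, was quantified by laser scanning cytometry versus vehicle after 8 h treatment. The cells were HEK293T stably carrying ER beta LBD fragment-complementation partners.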
Sequence of Estrogen receptor beta (Homo sapiens) (Q92731 whole entry, looked up, the tested form may be a part): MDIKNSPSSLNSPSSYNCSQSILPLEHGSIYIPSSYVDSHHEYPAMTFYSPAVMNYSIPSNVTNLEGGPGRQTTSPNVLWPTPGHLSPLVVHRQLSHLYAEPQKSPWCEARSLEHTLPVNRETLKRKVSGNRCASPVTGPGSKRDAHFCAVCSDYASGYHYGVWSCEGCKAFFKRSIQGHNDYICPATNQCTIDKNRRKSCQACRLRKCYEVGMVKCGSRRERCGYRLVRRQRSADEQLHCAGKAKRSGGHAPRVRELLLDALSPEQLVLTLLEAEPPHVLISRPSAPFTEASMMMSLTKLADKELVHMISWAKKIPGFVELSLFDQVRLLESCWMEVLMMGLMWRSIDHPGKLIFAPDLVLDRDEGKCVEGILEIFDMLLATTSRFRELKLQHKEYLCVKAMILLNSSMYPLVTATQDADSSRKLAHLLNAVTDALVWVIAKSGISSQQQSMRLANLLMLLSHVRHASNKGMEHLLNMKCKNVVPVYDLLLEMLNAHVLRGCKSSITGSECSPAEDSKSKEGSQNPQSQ

Experiment [8] deals with bovine Gamma-Aminobutyric Acid Type A Receptor Agonist (GABAR Agonist), GABRA1 (gene 780973) (UniProt P08219). The experiment in a line: NVS_LGIC_bGABAR_Agonist: NovaScreen (NVS) Ligand-Gated Ion Channel Assay for bovine Gamma-Aminobutyric Acid Type A Receptor Agonist (GABAR Agonist) (AID 2283338). An outline of the steps: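 Radioligand binding to bovine cerebellar membranes in agonist format, read by filter-based scintillation counting after 1 h. Primary screen in duplicate at 25 uM, with actives followed in concentration series. Gain of signal versus DMSO.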
Sequence of bovine Gamma-Aminobutyric Acid Type A Receptor Agonist (GABAR Agonist), GABRA1 (gene 780973) (P08219 whole entry, looked up): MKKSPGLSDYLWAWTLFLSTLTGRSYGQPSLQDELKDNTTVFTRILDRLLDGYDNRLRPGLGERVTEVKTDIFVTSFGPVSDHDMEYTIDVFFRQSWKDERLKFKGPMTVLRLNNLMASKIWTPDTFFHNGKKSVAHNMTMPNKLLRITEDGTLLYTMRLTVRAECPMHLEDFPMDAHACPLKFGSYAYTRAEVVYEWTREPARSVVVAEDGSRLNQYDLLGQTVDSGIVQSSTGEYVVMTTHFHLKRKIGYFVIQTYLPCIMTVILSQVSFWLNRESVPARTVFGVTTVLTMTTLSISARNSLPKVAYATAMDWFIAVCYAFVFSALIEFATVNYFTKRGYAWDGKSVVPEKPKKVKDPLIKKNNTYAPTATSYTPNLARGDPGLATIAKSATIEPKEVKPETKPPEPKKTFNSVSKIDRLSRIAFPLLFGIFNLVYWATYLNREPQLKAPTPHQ

The target of experiment [9] is rat Glutamate, MK-801 Agonist Site (GluNMDA_MK801), Grin1 (gene 24408) (UniProt P35439). Kind of experiment: NVS_LGIC_rGluNMDA_MK801_Agonist: NovaScreen (NVS) Ligand-Gated Ion Channel Assay for rat Glutamate, MK-801 Agonist Site (GluNMDA_MK801) (AID 2283340). In short, it runs like this: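 Radioligand binding at MK-801 site in rat forebrain membranes, 1.5 h incubation, filter-based scintillation counting. Initially 25 uM in duplicate; actives then run in concentration-response up to 50 uM, fitted for gain of signal versus DMSO.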

Experiment [10] has as its target Androgen Receptor/SRC-1 Co-activator, AR (gene 367) (UniProt P10275). Kind of experiment: OT_AR_ARSRC1_0960: Odyssey Thera (OT) 16-hour HEK293T Protein-Complementation Assay for Androgen Receptor/SRC-1 Co-activator (AID 2283353).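 Note: actives raise the signal above DMSO so potency reflects increased AR and SRC-1 complex.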 In short, it runs like this:
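Split-Venus PCA, AR/SRC-1 fusions, stable HEK293T; 16 h compound exposure; imaged at 488 and 635 nm; N/C ratio (488 nm channel), min 400 cells/image; positive-direction fit, DMSO baseline.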

Experiment [11] has the same target. The experiment in a line: OT_AR_ARSRC1_0480: Odyssey Thera (OT) 8-hour HEK293T Protein-Complementation Assay for Androgen Receptor/SRC-1 Co-activator (AID 2283354).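 Note: hits raise the complementation signal above DMSO so AC50 marks enhancers.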 In short, it runs like this:
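HEK293T cells stably expressing AR and SRC-1 fused to Venus YFP fragments, imaged 8 h after dosing. Complementation fluorescence scored as nuclear/cytoplasmic ratio at 488 nm in at least 400 cells per image; gain fitted versus DMSO.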

Experiment [12] deals with T1, Estrogen receptor (Homo sapiens) + Estrogen receptor beta (Homo sapiens). The experiment in a line: OT_ER_ERaERb_1440: Odyssey Thera (OT) 24-hour HEK293T Protein-Complementation Assay for Estrogen Receptor-alpha/-beta Homodimer (AID 2283356).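 Note: heteromer of ER alpha and ER beta binding domains; hits raise reporter fluorescence and both agonists and antagonists give an increase.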 In short, it runs like this:
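Stable HEK293T PCA line, ERα LBD 310-547 + ERβ LBD 263-489 fused to reporter fragments; 24 h treatment; fluorescence read by laser scanning cytometry; positive fitting direction relative to DMSO.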

For experiment [13], the target named is bovine Estrogen Receptor (ER), ESR1 (gene 407238) (UniProt P49884). Kind of experiment: NVS_NR_bER: NovaScreen (NVS) Nuclear Receptor Binding Assay for bovine Estrogen Receptor (ER) (AID 2283345).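 Note: actives lower the bound radioligand count which means they displace the ER ligand.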 In short, it runs like this:
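Cell-free radioligand binding with receptor from bovine uterine membranes, read by scintillation counting 18 h after dosing. Loss of specific binding was scored against DMSO; primary screen at 25 uM in duplicate, actives then run as concentration series.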

Experiment [14] concerns the target Estrogen receptor (Homo sapiens) (UniProt P03372). The experiment in a line: NVS_NR_hER: NovaScreen (NVS) Nuclear Receptor Binding Assay for human Estrogen Receptor (ER) (AID 2283348). An outline of the steps:
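Radioligand competitive displacement binding to estrogen receptor from MCF7 extract, cell-free; 18 h after dosing, scintillation read-out. Primary screen in duplicate at 25 uM; actives followed up in concentration series; loss of signal vs DMSO.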

In the next experiment the target is PGR (gene 5241) (UniProt P06401). The experiment in a line: NVS_NR_hPR: NovaScreen (NVS) Nuclear Receptor Binding Assay for human Progestron Receptor (PR) (AID 2283360).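 Note: active means loss of bound radioligand signal versus DMSO baseline.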 In short, it runs like this:
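Cell-free radioligand binding using receptor protein extracted from T47D cells, read by scintillation counting 18 hours after dosing. Loss of signal relative to DMSO baseline indicates displacement; primary screen single concentration 25 uM in duplicate, actives followed in concentration series.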

Sequence of bovine Estrogen Receptor (ER), ESR1 (gene 407238) (P49884 whole entry, looked up): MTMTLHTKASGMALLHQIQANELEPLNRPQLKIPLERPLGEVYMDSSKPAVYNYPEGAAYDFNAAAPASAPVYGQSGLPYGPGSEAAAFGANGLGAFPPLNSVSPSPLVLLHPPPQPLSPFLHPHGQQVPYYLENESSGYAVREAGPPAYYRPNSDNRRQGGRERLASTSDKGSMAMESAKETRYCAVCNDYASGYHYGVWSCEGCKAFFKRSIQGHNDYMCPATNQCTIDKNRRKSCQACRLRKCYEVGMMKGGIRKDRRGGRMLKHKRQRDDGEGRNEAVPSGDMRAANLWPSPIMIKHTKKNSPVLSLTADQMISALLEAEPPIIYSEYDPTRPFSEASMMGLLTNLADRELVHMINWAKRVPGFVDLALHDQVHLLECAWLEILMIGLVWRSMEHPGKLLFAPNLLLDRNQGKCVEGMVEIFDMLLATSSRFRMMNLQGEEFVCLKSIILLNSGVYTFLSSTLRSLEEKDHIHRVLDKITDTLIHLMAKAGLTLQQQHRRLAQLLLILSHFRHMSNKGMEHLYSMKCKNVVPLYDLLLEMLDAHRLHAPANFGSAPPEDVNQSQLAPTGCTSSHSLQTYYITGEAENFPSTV
T1 sequence (P03372 whole entry, looked up): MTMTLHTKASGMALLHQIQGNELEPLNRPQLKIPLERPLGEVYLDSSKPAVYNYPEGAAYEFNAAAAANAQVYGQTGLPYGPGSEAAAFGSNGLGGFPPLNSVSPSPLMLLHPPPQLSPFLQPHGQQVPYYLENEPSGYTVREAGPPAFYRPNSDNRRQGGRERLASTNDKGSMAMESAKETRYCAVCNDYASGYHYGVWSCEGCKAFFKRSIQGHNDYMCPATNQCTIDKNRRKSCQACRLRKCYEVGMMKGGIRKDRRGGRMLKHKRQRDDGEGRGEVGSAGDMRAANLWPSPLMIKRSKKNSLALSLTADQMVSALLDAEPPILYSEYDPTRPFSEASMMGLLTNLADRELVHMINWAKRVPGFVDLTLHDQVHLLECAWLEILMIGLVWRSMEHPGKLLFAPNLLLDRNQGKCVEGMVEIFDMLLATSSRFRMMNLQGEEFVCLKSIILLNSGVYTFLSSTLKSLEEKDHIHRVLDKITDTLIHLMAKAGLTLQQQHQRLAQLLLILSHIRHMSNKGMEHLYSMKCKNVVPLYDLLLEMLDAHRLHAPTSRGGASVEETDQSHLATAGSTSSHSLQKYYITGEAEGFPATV
T1 sequence (Q92731 whole entry, looked up): as the sequence (Q92731 whole entry, looked up, the tested form may be a part) above
Sequence of Estrogen receptor (Homo sapiens) (P03372 whole entry, looked up, the tested form may be a part): as the sequence (P03372 whole entry, looked up) above
Sequence of Androgen Receptor/SRC-1 Co-activator, AR (gene 367) (P10275 whole entry, looked up, the tested form may be a part): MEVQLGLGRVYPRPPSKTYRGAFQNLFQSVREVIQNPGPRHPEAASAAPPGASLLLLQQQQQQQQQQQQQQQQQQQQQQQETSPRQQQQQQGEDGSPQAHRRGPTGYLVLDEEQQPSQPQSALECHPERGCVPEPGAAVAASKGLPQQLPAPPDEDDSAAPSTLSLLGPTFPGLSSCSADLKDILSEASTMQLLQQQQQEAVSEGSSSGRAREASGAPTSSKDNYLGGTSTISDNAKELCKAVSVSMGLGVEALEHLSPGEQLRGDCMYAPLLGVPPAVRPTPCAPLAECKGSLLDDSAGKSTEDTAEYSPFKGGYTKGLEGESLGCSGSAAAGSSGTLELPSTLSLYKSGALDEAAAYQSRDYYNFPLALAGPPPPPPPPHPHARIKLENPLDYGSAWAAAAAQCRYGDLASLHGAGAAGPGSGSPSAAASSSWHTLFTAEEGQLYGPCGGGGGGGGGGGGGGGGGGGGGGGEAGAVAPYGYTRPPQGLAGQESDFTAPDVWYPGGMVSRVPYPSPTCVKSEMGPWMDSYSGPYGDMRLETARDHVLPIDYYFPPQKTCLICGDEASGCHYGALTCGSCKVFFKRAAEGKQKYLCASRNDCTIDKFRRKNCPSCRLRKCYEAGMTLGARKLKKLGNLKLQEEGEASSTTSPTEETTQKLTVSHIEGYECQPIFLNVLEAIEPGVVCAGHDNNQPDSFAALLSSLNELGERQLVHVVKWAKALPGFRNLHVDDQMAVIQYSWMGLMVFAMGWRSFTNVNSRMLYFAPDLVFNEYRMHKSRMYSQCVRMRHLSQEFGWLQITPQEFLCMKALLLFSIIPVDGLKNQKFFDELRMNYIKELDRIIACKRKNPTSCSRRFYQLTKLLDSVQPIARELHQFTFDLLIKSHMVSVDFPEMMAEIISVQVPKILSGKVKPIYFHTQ
Sequence of rat Peripheral-type Benzodiazepine Receptor (PBR), Tspo (gene 24230) (P16257 whole entry, looked up): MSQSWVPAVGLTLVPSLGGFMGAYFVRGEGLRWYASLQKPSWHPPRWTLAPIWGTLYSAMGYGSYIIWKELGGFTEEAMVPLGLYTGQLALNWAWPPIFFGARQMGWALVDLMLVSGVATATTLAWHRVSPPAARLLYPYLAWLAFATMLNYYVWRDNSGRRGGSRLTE
Sequence of PGR (gene 5241) (P06401 whole entry, looked up): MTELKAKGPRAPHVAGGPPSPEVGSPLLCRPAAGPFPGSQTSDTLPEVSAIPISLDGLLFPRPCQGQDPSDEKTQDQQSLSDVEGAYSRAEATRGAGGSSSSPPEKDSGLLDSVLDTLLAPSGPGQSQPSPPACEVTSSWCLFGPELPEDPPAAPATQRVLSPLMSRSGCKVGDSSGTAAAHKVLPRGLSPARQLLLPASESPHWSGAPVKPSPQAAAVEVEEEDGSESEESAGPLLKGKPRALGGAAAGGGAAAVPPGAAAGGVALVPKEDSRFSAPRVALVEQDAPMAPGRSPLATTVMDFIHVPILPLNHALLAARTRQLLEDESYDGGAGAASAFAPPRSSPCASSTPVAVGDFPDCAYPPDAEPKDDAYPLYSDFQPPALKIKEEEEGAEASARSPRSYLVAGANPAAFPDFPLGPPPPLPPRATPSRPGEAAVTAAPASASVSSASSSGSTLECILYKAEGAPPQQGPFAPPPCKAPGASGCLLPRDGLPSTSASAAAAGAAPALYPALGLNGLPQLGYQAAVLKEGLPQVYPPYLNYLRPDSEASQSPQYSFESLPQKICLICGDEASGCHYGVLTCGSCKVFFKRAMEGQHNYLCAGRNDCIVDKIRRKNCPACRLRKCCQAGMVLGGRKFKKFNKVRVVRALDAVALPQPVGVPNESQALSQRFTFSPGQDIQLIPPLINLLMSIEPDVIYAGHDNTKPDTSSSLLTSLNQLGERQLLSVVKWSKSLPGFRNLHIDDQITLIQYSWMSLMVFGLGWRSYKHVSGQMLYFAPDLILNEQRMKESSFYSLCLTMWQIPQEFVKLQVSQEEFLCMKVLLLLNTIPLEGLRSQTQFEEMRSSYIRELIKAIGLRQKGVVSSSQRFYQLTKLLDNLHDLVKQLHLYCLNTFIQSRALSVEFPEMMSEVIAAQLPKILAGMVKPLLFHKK

Consider `CCCCc1oc2ccccc2c1C(=O)c1cc(I)c(OCCN(CC)CC)c(I)c1`, for which the results for the AC50 in experiment [1], in experiment [2] and in [3] were 10.9 µM (active), 1.81 µM (active) and 9.85 µM (active), respectively. The compound was classed as inactive in [4], in [5], in [6] and in [7].
Regarding `O=C(CCCN1CCC(O)(c2ccc(Cl)cc2)CC1)c1ccc(F)cc1`, the AC50 is 2.55 µM (active) in [2] and 1.65 µM (active) in [3]. Moreover, the call in [8], in [9] and in [7] was inactive.
Turning to `COc1cc(OC)nc(NC(=O)NS(=O)(=O)Nc2ccccc2C(=O)N(C)C)n1`, the compound was called inactive in experiment [1].
Regarding `O=C(NCc1ncc(C(F)(F)F)cc1Cl)c1c(Cl)cccc1Cl`, the AC50 in experiment [1] was 0.005 µM (active).
For the compound `CCCCCc1ccc(O)cc1`, in experiment [1], the compound was called inactive.
For the compound `CN(C)CCOC(c1ccccc1)c1ccccc1`, the figures for the AC50 in experiment [2] and in experiment [3] were 5.8 µM (active) and 4.71 µM (active), respectively. Further, the result in experiment [8], in experiment [9], in experiment [4], in experiment [5], in experiment [6] and in experiment [10] was inactive. Moreover, the call in experiment [11] and in experiment [12] was inactive.
Turning to `Nc1cc(Cl)c(-c2cc(Cl)c(N)cc2Cl)cc1Cl`, the compound was classed as inactive in experiment [13]. The AC50 in [14] was 0.0384 µM (active).
Consider `CCCCCC(C)OC(=O)COc1ccc(Cl)c2cccnc12` (stereo unspecified), for which the call in [13], in experiment [14], in experiment [4] and in experiment [5] was inactive.
For the compound `c1cnc2c(c1)ccc1cccnc12`, the outcome in experiment [1] and in experiment [7] was inactive.
In the case of `CCCCCCCCCCCCCCC`, the compound was classed as inactive (in experiment [7]; with PGR (gene 5241)).
`CCc1ccccc1O`: the call in [13], in experiment [14], in experiment [4], in [5], in experiment [6] and in experiment [12] was inactive. The outcome in experiment [7] was inactive.
Take `CCCCCCc1ccc(N)cc1`: the result in experiment [13], in experiment [14], in [4], in [10] and in experiment [11] was inactive. The AC50 in [5] is 67.3 µM (active); in experiment [6], 30.1 µM (active); in [12] it was 21.4 µM (active); in experiment [7], 50 µM (active).

The record behind these values is PubChem BioAssay (EPA / NIEHS).
